This passage reports Potency results from PubChem BioAssay AID1347416 (National Center for Advancing Translational Sciences (NCATS), 2020).

Among all 4,100 compounds or so, about 1,600 (39%) were called active. Inconclusive results (about 25%) are left out. The call rests on the fitted dose curve; in most records, active means well fitted inhibition curve with a large enough effect; inconclusive means small, poorly fitted or top-dose-only effect; inactive means no such curve, though single readings can be large or run the other way. Some of the results follow. Where a call stands in place of a potency, no number is given.
Potency means the concentration at half of the fitted maximal effect.

The nature of the experiment: qHTS Validation assay for Inhibitors of Plasmodium falciparum Dd2 growth in vitro. Further: nearly all actives have a fitted effect of over 70% in size. Particulars: P. falciparum Dd2 in RBCs, SYBR Green growth, 72 h; series mostly up to 28.7 µM. In a few lines: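 P. falciparum Dd2-infected red blood cells (2.5% hematocrit, 0.3% parasitemia) grown 72 h at 37 °C under 5% O2 with compounds in a titration, 29 uM to 0.5 nM final. Growth read as SYBR Green-1 fluorescence after ~16 h lysis; artesunate 300 nM as positive control.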
A general note: In qHTS, concentration-response curves come from the screen itself.
As for `O=C(c1cc(NC(=O)C23CC4CC(CC(C4)C2)C3)cc(NC(=O)C23CC4CC(CC(C4)C2)C3)c1)N1CCCCC1`, the Potency is 5.96 µM (active). In the case of `COCc1cc(=O)n(CC(=O)NCc2cccc(OC)c2)c(N2CCOCC2)n1` it was “inactive”; in that of `COc1ccccc1Nc1c2c(nc3ccc(NC(=O)/C=C/c4cccc(OC)c4OC)cc13)CCCC2`, 5.96 µM (active).

For the molecule `COc1ccccc1CN1COc2ccc3c(oc(=O)c4ccccc43)c2C1`, the Potency is 2.11 µM (active).

For the molecule `COCc1noc(CC2CCOC3(CCN(C(=O)c4c[nH]c5ccccc45)CC3)C2)n1` (stereo not given), the Potency result is “inactive”. In the case of `CC(Oc1ccc(Br)cc1)c1nc2c3ccccc3nc(=S)n2[nH]1` (stereo not given) it was “inactive”; in that of `Cc1cc(C)c(Cn2c(=O)n(CCCCC(=O)NCc3ccccc3Cl)c(=O)c3ccccc32)c(C)c1`, “inactive”.

On to `O=C(Nc1cccc(C(F)(F)F)c1)c1nc2c(o1)CCN(Cc1cccc(F)c1)CC2`, for which the Potency entry was “inactive”.

Consider `Cc1cc(C(F)(F)F)nn1CC(=O)NCCc1ncc(C)n1CC1CC1`, for which the Potency was 10.6 µM (active). In the case of `COc1ccc(-c2csc3ncnc(Cl)c23)cc1` it was 4.22 µM (active); in that of `O=C(Cc1ccc(NC(=O)N2CCSc3ncccc32)cc1)NCCc1ccccc1`, “inactive”; in that of `COc1cc(O)c(C(CCN2CCCC(C)C2)c2ccc(N(C)C)cc2)c(OC)c1` (stereo not given), 1.68 µM (active).

Consider `CCOC(=O)c1cc(-c2ccc(OC)cc2)n(CCC(=O)Nc2cccc(C(C)=O)c2)c1C`, for which the Potency was 0.211 µM (active).

Turning to `CC(C)Cc1cc(C(=O)Nc2cc(Br)ccc2O)no1`, the Potency is 4.73 µM (active). In the case of `COc1ccccc1NC(=O)c1nn(C)c2c1CS(=O)(=O)c1ccccc1-2` it was “inactive”; in that of `Cc1ccncc1C(=O)N1CCCC(c2nnnn2C)C1` (stereo not given), “inactive”; in that of `CC(C)C(=O)NC(c1ccc([N+](=O)[O-])cc1)c1c(O)ccc2ccccc12` (stereo not given), 13.3 µM (active). In the case of `COc1ccc(-c2nnc([C@H]3CCN(c4ncccn4)C3)o2)cc1` it was “inactive”; in that of `CCC(=O)N/C(N)=N/c1nc(C)c2cc(C)c(C)cc2n1`, 9.44 µM (active).

Consider `Cc1ccc(CN2COc3ccc4c(-c5ccccc5)cc(=O)oc4c3C2)cc1`, for which the Potency is 0.842 µM (active). As to `CC(=O)N1CCC(Cc2ncc(C)n2CC2CC2)C1` (stereo not given), the Potency result is “inactive”.

With `COc1cccc(-c2nc(-c3c(C)noc3C)cc3c2cc(C)n3CCN(C)C)c1`, the Potency was 17.2 µM (active). `OC(CNCc1cccc(Br)c1)c1ccccc1` (stereo not given): the Potency was 5.96 µM (active). In the case of `CCNC(=S)N/N=C/c1sc(N2CCCCC2)nc1-c1cccs1` it was 0.668 µM (active); in that of `Cc1nn(C(=O)CCCC(=O)N2CCCC2c2nc(C3CCOCC3)no2)c2ccccc12` (stereo not given), “inactive”; in that of `O=c1[nH]c(N2CCOCC2)nc2c1CCN(Cc1ccccc1C(F)(F)F)CC2`, 4.73 µM (active). In the case of `COc1ccccc1C(=O)N1CCC2(CC1)OC(=O)N(CCOc1ccccc1)C2(C)c1cccnc1` (stereo not given) it was 9.44 µM (active); in that of `CCCCCC(O)(c1ccc(OC)cc1)C(CN1CCOCC1)c1ccccc1` (stereo not given), 2.11 µM (active). Regarding `COc1cccc(CC(=O)NCCn2ccn3nc(-c4ccc(C)cc4C)cc3c2=O)c1`, the Potency result is “inactive”.

In the case of `Cc1ccc(-c2nn(-c3ccccc3)cc2CSC(=N)N)cc1`, the Potency result was “inactive”.

On to `CC(C)(C)NC(=S)Nc1ccc(Nc2ccccc2)cc1`, for which the Potency entry was “inactive”. In the case of `O=C(Cn1ccn2nc3c(c2c1=O)CCCCC3)NCc1ccccc1Cl` it was “inactive”; in that of `Cc1nc(-c2cccc(Cl)c2)n(CC(=O)NCc2ccc(F)cc2)c(=O)c1CCO`, “inactive”; in that of `Nc1nc(-c2ccccn2)nc(N)c1Cc1ccc(Cl)cc1Cl`, 7.5 µM (active). `COc1ccc(Nc2cc(C)nc(NCc3ccccc3)n2)cc1`: the Potency was 13.3 µM (active). In the case of `Cc1ccccc1OCC(=O)Nc1ccccc1C(=O)OCc1cc(=O)n2ccsc2n1` it was “inactive”. In the case of `O=c1[nH]c(C2CCN(S(=O)(=O)/C=C/c3ccccc3)CC2)nc2c1nnn2Cc1ccc(F)cc1` it was 13.3 µM (active); in that of `O=C(NC1CCCN(c2cc(-c3ccc(Cl)cc3)[nH]n2)C1)c1ccc(Br)o1` (stereo not given), “inactive”; in that of `CC(C)c1ccccc1NC(=O)Cn1cccc1-c1nc(-c2ccccc2)no1`, 4.22 µM (active).

Regarding `CC1=C[C@@H](CN2CCC(C)CC2)[C@H](C(C)C)C[C@H]1Cc1nnc(-c2cccnc2)o1`, the Potency is 15.3 µM (active). In the case of `Cc1ccc(Cl)cc1N1CCN(C(=O)c2ccc3c(Cl)c4c(nc3c2)CCCC4)CC1` it was “inactive”; in that of `O=C(O)CCC(=O)Nc1ccc(-n2ccc(C(F)(F)F)n2)cc1`, “inactive”; in that of `Cc1cccc2cc(CN(Cc3ccco3)C(c3nnnn3CCc3ccccc3)C(C)C)c(=O)[nH]c12` (stereo not given), 10.6 µM (active). In the case of `C=CCc1c(C)[nH]c2ccc(C)cc2c1=O` it was “inactive”. In the case of `COc1cc(NC(=O)CSc2nc(-c3ccc(C(C)C)cc3)no2)cc(OC)c1` it was 0.842 µM (active). On to `CCCNC(=O)Nc1ccc(OC2CCN(C(=O)CC)C2)nc1` (stereo not given), for which the Potency result is “inactive”. In the case of `COc1cccc(S(=O)(=O)N2CCC3(CC2)C(OC)C(=O)N3c2cccc(F)c2)c1` (stereo not given) it was “inactive”.

On to `CN(C)c1ccc(CC(=O)N2CC[C@@](C)(O)[C@@H](O)C2)cc1`, for which the Potency entry is “inactive”. In the case of `Cc1nc(-c2ccccc2OC2CN(S(=O)(=O)Cc3ccccc3F)C2)no1` it was “inactive”. For the molecule `CC(C)(C)CC(=O)N1CCC(N2C(=O)CCC2C(=O)NCc2ccccc2)CC1` (stereo not given), the Potency result was “inactive”.

Regarding `CCc1cc(C(=O)c2ccccc2)c(N)s1`, the Potency result is “inactive”. In the case of `CCC(=O)Nc1ccc2nnc(-c3ccc(C(=O)Nc4ccc5c(c4)OCCO5)cc3)n2c1` it was 7.5 µM (active). In the case of `CC(Oc1ccccc1)C(=O)NC1CCN(c2cc(C(F)(F)F)ncn2)CC1` (stereo not given) it was “inactive”; in that of `O=S(=O)(c1ccc(Cl)cc1)N1CCN(C(=S)NCC2CCCO2)CC1` (stereo not given), 1.88 µM (active). In the case of `COc1cncc(Nc2ncc(-c3c(C)noc3C)c3c2OCC3)c1` it was “inactive”. `CCOC(=O)c1ccc(NC(=O)Cn2c(-c3cnccn3)nc(C)c(CCO)c2=O)cc1`: the Potency result is “inactive”. In the case of `C/C(Cl)=C/Cc1c(C)[nH]c2c(ccc3ccccc32)c1=O` it was 0.842 µM (active); in that of `O=c1c2c([nH]c3ccccc13)CCCC2`, 6.68 µM (active); in that of `CCc1ccc(OCC(=O)N(Cc2ccc(C(C)C)cc2)C2CCS(=O)(=O)C2)cc1` (stereo not given), “inactive”.

`Cc1ccc(-c2noc(CCC(=O)Nc3ccc(C)cn3)n2)cc1`: the Potency entry was “inactive”.
